The full list was thinned out, with hits kept by preference.
Dicer inh – human Dicer pre-microRNA cleavage inhibition; Q9UPY3; 47,000 tested, 6% active; z-score at 25 µM; cat-ELCCA pre-miR-21 Dicer processing, chemiluminescence; active compounds read high; in the data active = z-score above about 3, passing the limit was not always enough;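 note: plate controls were vehicle for no effect and no enzyme for full effect; higher signal means more uncleaved substrate so more Dicer inhibition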
Numbers without * were called inactive.

SMILES	Dicer inh
O=C(NNc1ncccc1C(F)(F)F)c1c(F)cccc1F	0.15
CCOC(=O)c1c(NC(=O)Nc2ccc(C)cc2)sc2c1CCN(C)C2	2.1
O=C(O)c1cnn2c1NC(c1ccc(Br)cc1)CC2C(F)(F)F (stereo not given)	2.6
c1nc2c3c4c(sc3ncn2n1)CCC4	1.2
c1ccc2c(c1)nc(NCc1ccc3c(c1)OCO3)n2CCN1CCOCC1	-0.44
Cc1nc(C)c(-c2csc(Nc3ccc(C(=O)O)c(O)c3)n2)s1	1.3
C=C1SC(Nc2ccccc2OC)=NC1(C)C	-1.3
Clc1ccc(C2=Nn3c(CSc4ccccc4)nnc3SC2)cc1	-0.33
O=C1/C(=C\c2ccc(Cl)cc2)N=C(c2ccccc2)N1CCc1csc2ccccc12	2.3
O=C(Nc1sc2c(c1C(=O)Nc1ccccc1)CCCC2)c1ccco1	3.2*
Cn1c(=O)n(CC(=O)O)c(=O)c2c1nc1n2CCN1c1ccc(F)cc1	5.4*
N/C(=N\OC(=O)Nc1ccc(OC(F)(F)F)cc1)c1cc(Cl)c(N)c(Cl)c1	0.19
O=C(NC1CCCC1)c1nn2c(c1Cl)NC(c1ccccc1)CC2C(F)(F)F (stereo not given)	-0.2
CCOC(=O)c1c(NC(=O)CSc2nnc3c(n2)[nH]c2ccccc23)sc2c1CCCC2	0.97
NNC(=S)Nc1cccc(Cl)c1	2.9
Cc1c(Br)c([N+](=O)[O-])nn1CC(=O)NCCCN1CCOCC1	-0.49
O=c1c(C(c2ccc3c(c2)OCO3)c2c(O)sc3ccccc3c2=O)c(O)sc2ccccc12	-1.6
CC(=O)c1c(O)c2ccccc2n(C)c1=O	-0.09
CN(C)/C=C/C(=O)c1ccc(C#N)cc1	0.35
Cc1cc(C=C2C(=O)NC(=S)NC2=O)cc(C)c1O	-1.6
CCc1c(C)nc(Nc2nc(C)c3cc(C)c(C)cc3n2)[nH]c1=O	1.1
CC(C)(C)C1=CC(=O)C=C(C(C)(C)C)C1=O	-0.75
COC(=O)C1=NNC2(C)C(=O)N(c3ccccc3Cl)C(=O)C12 (stereo not given)	0.9
COc1ccc(/C=N/Nc2nc(-c3ccccc3)cs2)cc1	2.3
COc1cc(-c2ccc(Cl)cc2)[nH]n1	-0.63
SMILES	Dicer inh
Clc1ccc2c(c1)N=C(N1CCNCC1)c1ccccc1N2	4*
CN(C)/C=C/C(=O)c1ccc2c(c1)CCC(C)(C)O2	0.03
O=C(O)c1ccc2nc3ccccc3nc2c1	-1.9
O=C1CC(c2nc3ccccc3n2Cc2ccc(Cl)cc2)CN1c1ccccc1 (stereo not given)	5.9*
CCOC(=O)c1c(C)n(-c2ccccc2)c2ccc(O)cc12	1.5
CC1(C)SC(c2ccc(F)cc2)N[C@H]1C(=O)O (stereo not given in full)	-1.1
Cc1c(Cc2ccccc2)c(-n2ccnc2)n2c(nc3ccccc32)c1C#N	1.7
CCOC(=O)Nc1nc2ccc(C)cc2s1	0.79
C=CCSc1nnc(C)n1-c1ccc(OCc2ccccc2)cc1	-1
Nc1nonc1C(=O)NCCNC(=O)c1cccc(Br)c1	5.2*
Cc1cccc(OCC(O)Cn2cnc3ccccc32)c1 (stereo not given)	3.7*
COc1ccc(C2Nc3ccc(C)cc3-c3cc(C)nn32)c(OC)c1 (stereo not given)	0.75
COC(=O)c1ccc(C(=O)OC)c(NC(=O)Nc2ccc(F)cc2)c1	0.73
N/C(=N/S(=O)(=O)c1ccc(Cl)c(Cl)c1)c1ccc(Cl)cc1	4.5*
O=C(NC1CCSC1=O)c1ccc(-c2ccccc2)cc1 (stereo not given)	-1.8
CSc1nn2c(=O)c(Cc3ccccc3)nnc2s1	3.2*
Cc1ccccc1-n1cc(-c2ccc(Br)cc2)[nH]c1=S	0.87
O=C(O)c1ccc(-n2nnnc2SCC(=O)N2CCOCC2)cc1	0.41
Cc1cccc(Oc2coc3cc(OC(=O)c4cccnc4)ccc3c2=O)c1	-0.67
CCCN(CCC)CC(O)Cn1cnc2c1c(=O)n(C)c(=O)n2C (stereo not given)	1.5
Cc1ccc(-c2cc3nccc(-c4cc(C)ccc4O)n3n2)cc1	-2
O=C1c2ccccc2C(=O)N1Cc1cccnc1	-0.5
O=C(Nc1cccc(C(F)(F)F)c1)Oc1ccc(F)cc1Cl	0.94
CCc1nnc2c3c4c(sc3ncn12)CC(C)CC4 (stereo not given)	-0.79
COCCOC(=O)C1=C(C)NC2=C(C(=O)CC(c3cccs3)C2)C1c1ccc(F)cc1 (stereo not given)	0.04
SMILES	Dicer inh
CS/C(=N/S(=O)(=O)c1ccc(-n2nc(C(F)(F)F)cc2-c2cccs2)cc1)NNC(=O)Nc1ccccc1	4.4*
O=C(CSc1nc2ccccc2c(=O)[nH]1)Nc1cccc2nsnc12	-0.43
CC1(C)CC(=O)C2=C(C1)Nc1cc3c(cc1C2c1ccc(Br)cc1)OCO3 (stereo not given)	4.7*
O=C1C2C3c4ccccc4C(c4ccccc43)C2C(=O)N1c1ccc(F)cc1 (stereo not given)	-0.84
CCOC(=O)CSc1nc(C)c2ccccc2n1	0.21
CCOC(=O)c1sc(N2C(=O)c3oc4ccccc4c(=O)c3C2c2cccc(O)c2)nc1C (stereo not given)	-0.38
Cc1ccc(N=Cc2c(Sc3ccc(Cl)cc3)nc3sccn23)cc1	-1
Cc1c(O)c(=O)n(-c2ccccc2)n1C	0.57
CCCOC(=O)C1=C(C)NC2=C(C(=O)CC(c3cccs3)C2)C1c1ccc(F)cc1 (stereo not given)	2.8
C=CCNc1cc(C)nc2ncnn12	-1.1
COC(=O)c1sc(N2CCCC2)c(S(=O)(=O)C(C)C)c1N	-0.38
O=C(Nc1sc2c(c1C(=O)O)CCCCC2)c1ccco1	2.7
c1ccc(CCNCCN2CCOCC2)cc1	1.3
Cc1cccc(/N=c2\scc(-c3cccs3)n2Cc2ccccc2)n1	1.7
O=C(Nc1ccccc1)Oc1cccc(N2CCOCC2)c1	3.3*
O=C(CN1C(=O)c2ccccc2S1(=O)=O)c1ccccc1	-1.1
O=C(O)CN1CC(=O)Oc2ccccc21	-1.9
O=C1/C(=C/c2cccs2)COC/C1=C\c1cccs1	4.2*
Oc1ccccc1-c1nc2ccccc2[nH]1	3.2*
CCOC(=O)C1=NOC2C(=O)N(c3ccccc3)C(=O)C12 (stereo not given)	1.1
Cn1c(=O)c2c(ncn2CC(COC(=O)c2ccco2)OC(=O)c2ccco2)n(C)c1=O (stereo not given)	-0.9
CCN1C(=O)C2(/C(=C(/O)c3ccc(C)cc3)C(=O)C(=O)N2CCOC)c2ccccc21 (stereo not given)	2.5
Cc1nnc(Nc2c(C)n(C)n(-c3ccccc3)c2=O)[nH]c1=O	-0.67
Cc1c2c(=O)n(-c3ccccc3)[nH]c2cc(=O)n1Cc1cccnc1	0.96
Cc1ccc2nc(Nc3nc(O)cc(=O)[nH]3)nc(C)c2c1	2.7
SMILES	Dicer inh
Cc1ccc2nc(NC(=O)c3ccc([N+](=O)[O-])cc3)[nH]c(=O)c2c1	0.06
COc1ccc(C2CC(=O)C3=C(C2)Nc2ccccc2NC3c2ccc(O)cc2)cc1OC (stereo not given)	-0.66
CSc1ccc(CN2CCN(S(=O)(=O)c3ccc(Cl)cc3)CC2)cc1	3.5*
c1csc(-c2nc3c4c5c(sc4ncn3n2)CCCCC5)c1	2.5
COc1ccccc1C1Nc2c(C)cccc2-c2cc(C)nn21 (stereo not given)	3.9*
COc1ccc(C2c3c(oc4ccccc4c3=O)C(=O)N2c2nncs2)cc1 (stereo not given)	-0.65
O=C(Oc1ccc2c(c1)oc(=O)c1ccccc12)c1cccs1	0.16
